PubChem BioAssay (NCATS)
Records with an inconclusive call do not appear. Active and inactive are the calls of the source. Calls come from the whole dose curve; as a rule, active = well fitted curve in the direction sought with a large enough effect; inconclusive = small, poorly fitted or top-dose-only effect, or another doubt; inactive = no such curve, though single readings can be large; an effect the other way counts as inactive or inconclusive.

Columns and labels:
[1] = Quantitative High-Throughput drug screen in 47 multiple myeloma cell lines against the NCATS MIPE library collection: KMS21BM_JCRB cell viability assay (AID 1918974); conditions: ATP luminescence, 48 h; viability: at 45.8 µM unless noted
How it was run: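 Approved and investigational drugs from MIPE 4.0 were added by pin tool to 500 cells per well. After 48 hours at 37C, ATP-based CellTiter-Glo luminescence indicated remaining viability.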

[2] = Quantitative High-Throughput drug screen in 47 multiple myeloma cell lines against the NCATS MIPE library collection: KMS26_JCRB cell viability assay (AID 1918975); note: nearly all actives have a fitted effect of over 45% in size;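 for viability (% of DMSO): 100% = DMSO-treated wells and 0% = wells with media only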
How it was run: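 Viability readout: CellTiter-Glo luminescence following 5 min room-temperature incubation with reagent. Prior exposure: 48 h, 37C, humidified 5% CO2, 500 cells per well.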

[3] = Quantitative High-Throughput drug screen in 47 multiple myeloma cell lines against the NCATS MIPE library collection: NCIH929_DSMZ cell viability assay (AID 1918978); note: nearly all actives have a fitted effect of over 35% in size
How it was run: (§1)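 Cells were exposed to library compounds for 48 hours, after which ATP was measured by CellTiter-Glo. Signal was taken as median relative luminescence units.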

[4] = Quantitative High-Throughput drug screen in 47 multiple myeloma cell lines against the NCATS MIPE library collection: OCIMY1_PLB cell viability assay (AID 1918979); note: nearly all actives have a fitted effect of over 35% in size;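 for viability: series mostly up to about 46 µM; 100% = DMSO-only wells and 0% = cell-free media-only wells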
How it was run: as §1

[5] = Quantitative High-Throughput drug screen in 47 multiple myeloma cell lines against the NCATS MIPE library collection: MM1S_ATCC cell viability assay (AID 1918980); note: nearly all actives have a fitted effect of over 45% in size
How it was run: as §1

[6] = Quantitative High-Throughput drug screen in 47 multiple myeloma cell lines against the NCATS MIPE library collection: MM1R_ATCC cell viability assay (AID 1918981); note: nearly all actives have a fitted effect of over 35% in size
How it was run: as §1

[7] = Quantitative High-Throughput drug screen in 47 multiple myeloma cell lines against the NCATS MIPE library collection: LP1_DSMZ cell viability assay (AID 1918982); note: nearly all actives have a fitted effect of over 35% in size
How it was run: as §1

[8] = Quantitative High-Throughput drug screen in 47 multiple myeloma cell lines against the NCATS MIPE library collection: L363_DSMZ cell viability assay (AID 1918984); note: nearly all actives have a fitted effect of over 40% in size
How it was run: as §1

[9] = Quantitative High-Throughput drug screen in 47 multiple myeloma cell lines against the NCATS MIPE library collection: OPM1_PLB cell viability assay (AID 1918989); note: nearly all actives have a fitted effect of over 40% in size
How it was run: as §1

[10] = Quantitative High-Throughput drug screen in 47 multiple myeloma cell lines against the NCATS MIPE library collection: SKMM1_PLB cell viability assay (AID 1919863); conditions: SKMM1 myeloma viability, CellTiter-Glo ATP, 48 h; viability: stronger effect = lower value; note: nearly all actives have a fitted effect of over 35% in size; for viability: series mostly up to about 46 µM
How it was run: as §1

[11] = Quantitative High-Throughput drug screen in 47 multiple myeloma cell lines against the NCATS MIPE library collection: U266_ATCC cell viability assay (AID 1919864); note: nearly all actives have a fitted effect of over 35% in size
How it was run: as §1

[12] = Quantitative High-Throughput drug screen in 47 multiple myeloma cell lines against the NCATS MIPE library collection: XG1_PLB cell viability assay (AID 1919866); note: nearly all actives have a fitted effect of over 35% in size
How it was run: as §1

[13] = Quantitative High-Throughput drug screen in 47 multiple myeloma cell lines against the NCATS MIPE library collection: MOLP8_DSMZ cell viability assay (AID 1918977); note: nearly all actives have a fitted effect of over 45% in size
How it was run: as §1

[14] = Quantitative High-Throughput drug screen in 47 multiple myeloma cell lines against the NCATS MIPE library collection: KMS34_JCRB cell viability assay (AID 1918985); note: nearly all actives have a fitted effect of over 40% in size
How it was run: as §1

[15] = Quantitative High-Throughput drug screen in 47 multiple myeloma cell lines against the NCATS MIPE library collection: OCIMY5_PLB cell viability assay (AID 1918988); note: nearly all actives have a fitted effect of over 65% in size
How it was run: as §1

[16] = Quantitative High-Throughput drug screen in 47 multiple myeloma cell lines against the NCATS MIPE library collection: MMM1_PLB cell viability assay (AID 1918976); note: nearly all actives have a fitted effect of over 35% in size
How it was run: as §1

[17] = Quantitative High-Throughput drug screen in 47 multiple myeloma cell lines against the NCATS MIPE library collection: VP6_DJ cell viability assay (AID 1919867); note: nearly all actives have a fitted effect of over 40% in size;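 for viability (% of DMSO): 100% = DMSO-only wells and 0% = wells with media alone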
How it was run: as §1

[18] = Quantitative High-Throughput drug screen in 47 multiple myeloma cell lines against the NCATS MIPE library collection: XG6_PLB cell viability assay (AID 1919865); note: nearly all actives have a fitted effect of over 40% in size
How it was run: as §1

[19] = Quantitative High-Throughput drug screen in 47 multiple myeloma cell lines against the NCATS MIPE library collection: KMS28PE_JCRB cell viability assay (AID 1918983); note: nearly all actives have a fitted effect of over 35% in size
How it was run: as §1

[20] = Quantitative High-Throughput drug screen in 47 multiple myeloma cell lines against the NCATS MIPE library collection: OCIMY7_PLB cell viability assay (AID 1918987); conditions: OCI-MY7 myeloma viability, CellTiter-Glo ATP, 48 h; viability (% of DMSO): at 45.8 µM; note: nearly all actives have a fitted effect of over 65% in size
How it was run: as §1
Potency is the fitted concentration of half-maximal effect.

O=C(Nc1c(Cl)cncc1Cl)c1ccc(OC(F)F)c(OCC2CC2)c1
active: Potency [3] 23.5 µM | Potency [4] 0.0012 µM | Potency [5] 23.5 µM | Potency [12] 18.7 µM
inactive: Potency [1] | Potency [2] | Potency [6] | Potency [7] | Potency [8] | Potency [9] | viability [10] 111% | Potency [11]

COc1cccc([C@@H](C)NCCCc2ccccc2Cl)c1
active: Potency [1] 16.6 µM
inactive: Potency [2] | Potency [13] | Potency [4] | Potency [6] | Potency [7] | Potency [14] | Potency [15] | Potency [9] | viability [10] 122%

C[C@H](NC(=O)C(=O)Nc1ccccc1C(C)(C)C)C(=O)N[C@@H](CC(=O)O)C(=O)COc1c(F)c(F)cc(F)c1F
active: Potency [1] 6.62 µM | Potency [5] 11.8 µM | Potency [7] 9.35 µM | Potency [8] 0.833 µM | Potency [10] 16.6 µM
inactive: Potency [2] | Potency [16] | Potency [3] | Potency [6] | Potency [9] | Potency [12] | Potency [17]

Oc1ccc(C2CCN(c3ccnc4ccccc34)CC2)cc1O
inactive: viability [10] 103%
active: Potency [1] 23.5 µM | Potency [2] 18.7 µM | Potency [16] 9.35 µM | Potency [3] 18.7 µM | Potency [8] 18.7 µM | Potency [14] 16.6 µM | Potency [15] 14.8 µM | Potency [9] 16.6 µM | Potency [11] 3.32 µM | Potency [18] 6.62 µM | Potency [12] 0.833 µM | Potency [17] 14.8 µM

O=C(O)C=Cc1ccc(O)c(O)c1
active: Potency [1] 13.2 µM | Potency [16] 7.43 µM | Potency [13] 20.9 µM | Potency [4] 10.5 µM | Potency [5] 9.35 µM | Potency [6] 23.5 µM | Potency [19] 2.96 µM | Potency [8] 16.6 µM | Potency [20] 16.6 µM | Potency [15] 18.7 µM | Potency [9] 16.6 µM | Potency [10] 29.6 µM | Potency [11] 14.8 µM

NC1CCC(Nc2nc(Nc3ccc(C(=O)N4CCCCC4)cc3)c3ncn(-c4cccc(F)c4)c3n2)CC1 (centres undefined)
inactive: Potency [1] | Potency [13] | Potency [3] | Potency [4] | Potency [5] | Potency [6] | Potency [7] | Potency [8] | Potency [9] | viability [10] 125% | Potency [11] | Potency [18] | Potency [12]

O=C(NCc1ccncc1)C12C[C@H]3C[C@@H](C1)CC(c1ccc(Cl)cc1)(C3)C2
inactive: Potency [3]
active: Potency [1] 13.2 µM | Potency [16] 14.8 µM | Potency [5] 13.2 µM | Potency [6] 18.7 µM | Potency [19] 23.5 µM | Potency [8] 5.26 µM | Potency [20] 18.7 µM | Potency [15] 18.7 µM | Potency [9] 18.7 µM | Potency [10] 23.5 µM | Potency [11] 16.6 µM | Potency [18] 4.69 µM

Cc1ccc(C(=O)Nc2cccc(C(F)(F)F)c2)cc1Nc1nc(-c2cccnc2)nc2c1cnn2C
inactive: Potency [1]
active: Potency [2] 13.2 µM | Potency [16] 16.6 µM | Potency [3] 14.8 µM | Potency [4] 16.6 µM | Potency [5] 18.7 µM | Potency [6] 18.7 µM | Potency [7] 16.6 µM | Potency [19] 26.4 µM | Potency [14] 16.6 µM | Potency [15] 10.5 µM | Potency [9] 8.33 µM | Potency [10] 14.8 µM | Potency [11] 8.33 µM | Potency [18] 4.69 µM | Potency [12] 10.5 µM

CN(C[C@@H]1COCCO1)S(=O)(=O)Nc1ccc2ccc3ncc(-c4cnn(C)c4)cc3c(=O)c2c1
active: Potency [1] 5.26 µM | Potency [3] 7.43 µM | Potency [5] 16.6 µM | Potency [6] 18.7 µM | Potency [15] 3.72 µM | Potency [9] 2.35 µM | Potency [11] 3.32 µM | Potency [12] 2.64 µM | Potency [17] 2.96 µM

O=C1NC(=O)C(=Cc2ccc3c(c2)OC(F)(F)O3)S1
inactive: Potency [13] | Potency [4] | Potency [19] | Potency [11]
active: Potency [1] 3.32 µM | Potency [2] 18.7 µM | Potency [16] 10.5 µM | Potency [5] 20.9 µM | Potency [7] 18.7 µM | Potency [9] 7.43 µM | Potency [18] 1.66 µM | Potency [17] 14.8 µM

C=C1C(=O)OC2C=C(C)CCC=C(C)CCC12 (centres undefined)
active: Potency [1] 26.4 µM | Potency [16] 11.8 µM | Potency [13] 16.6 µM | Potency [3] 20.9 µM | Potency [5] 23.5 µM | Potency [6] 23.5 µM | Potency [19] 23.5 µM | Potency [8] 29.6 µM | Potency [14] 14.8 µM | Potency [20] 4.69 µM | Potency [9] 18.7 µM | Potency [10] 29.6 µM | Potency [11] 20.9 µM | Potency [12] 16.6 µM | Potency [17] 8.33 µM

COc1ccc(-c2oc3c(CC=C(C)C)c(OC4O[C@H](CO)[C@@H](O)[C@H](O)[C@@H]4O)cc(O)c3c(=O)c2OC2O[C@@H](C)[C@H](O)[C@@H](O)[C@@H]2O)cc1 (some centres undefined)
active: Potency [1] 9.35 µM | Potency [2] 23.5 µM | Potency [16] 23.5 µM | Potency [3] 29.6 µM | Potency [4] 23.5 µM | Potency [5] 20.9 µM | Potency [6] 20.9 µM | Potency [7] 20.9 µM | Potency [8] 13.2 µM | Potency [14] 23.5 µM | Potency [20] 13.2 µM | Potency [15] 20.9 µM | Potency [9] 26.4 µM | Potency [10] 20.9 µM | Potency [18] 23.5 µM | Potency [12] 18.7 µM
